HTT prom inh = inhibitors of huntingtin promoter activity | HEK293 HTT promoter firefly luciferase reporter, 24 h | Potency, µM (doses to about 57.5 µM), usual class: inhibitors | 48,000 compounds, 0.93% hits | AID 1508623; further: nearly all actives have a fitted effect of over 50% in size
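Firefly luciferase readout (Dual-Glo, 10 min RT) after 24 h, 37 °C compound exposure (final up to 57.5 uM) of HEK293 reporter cells cultured 24 h beforehand; PTC124 at 50 uM final as control inhibitor; activity scaled vehicle 0%, zero RLU -100%.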
p53null 39C kill = selectivity test: cytotoxicity in p53 null cells, nonpermissive temperature | 55,000 compounds, 0.97% hits | H1299 p53-null (neo) cells, 39C, ATPlite viability, 24 h | Potency, µM (titrated, usually from 46.1 µM), hits mostly cytotoxic; further: nearly all actives have a fitted effect of over 50% in size
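Temperature-shift cytotoxicity format: compound titrations on p53-null or A138V-expressing H1299 cells held 24 hr at 39C, cell ATP then measured, AC50 from Hill model.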
p53null 32C tox = selectivity test: cytotoxicity in p53 null cells, permissive temperature; H1299-neo p53 null cells, ATP luminescence, 24 h, 32C; Potency, µM (series often up to 46.1 µM), hits mostly cytotoxic; 55,000 compounds, 0.62% hits; further: nearly all actives have a fitted effect of over 55% in size
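H1299-neo (p53-null) cells, 600/well, were pre-incubated overnight at 37C, then exposed to compounds at up to 46 uM for 24 hr at 32C. Viability was measured as ATP content by luminescence, and AC50 values came from Hill fits.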
HTT-AS act = activators of huntingtin-antisense promoter activity. Potency, µM (series often up to 57.5 µM), actives largely listed as activators. 48,000 compounds, 0.24% hits. HEK293 HTT-AS promoter firefly luciferase reporter, 24 h; response scale: percent change from vehicle, -100% = no light; further: nearly all actives have a fitted effect of over 55% in size
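HEK293 Fluc reporter, 2,500 cells/well, 24 h pre-culture; cpds up to 57.5 uM final, 24 h 37 degrees C; Dual-Glo, 10 min RT; normalized vehicle = 0%, zero RLU = -100%.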
Large screens that a line does not name were inactive. Sampled rows, rich in hits. Any-hit rate of the full collection: about 1.9%. The call rests on the fitted dose curve; in most records, active means well fitted curve in the direction sought with a large enough effect; inconclusive means small, poorly fitted or top-dose-only effect, or another doubt; inactive means no such curve, though single readings can be large; an effect the other way counts as inactive or inconclusive.

O=C(CCCCCCNC(=O)c1cnc(N(c2ccccc2)c2ccccc2)nc1)NO	HTT-AS act inconclusive (no result: p53null 39C kill, p53null 32C tox)
CCc1ccc(N2CCn3c2nc2c3c(=O)n(Cc3c(F)cccc3Cl)c(=O)n2C)cc1	p53null 39C kill 12.6µM
CC[C@@H](CO)NCCN[C@@H](CC)CO	none (no result: p53null 39C kill, p53null 32C tox)
CCC(=O)N[C@H]1CC[C@H](C(=O)N(C)c2ccc(-c3nc4ccccc4o3)cc2)C1	none (no result: p53null 39C kill, p53null 32C tox)
CCOc1ccc(NC(=O)c2ccc(N)cc2)cc1	p53null 39C kill inconclusive, p53null 32C tox 11µM (no result: HTT prom inh, HTT-AS act)
CCCCS(=O)(=O)c1oc(-c2ccc(F)cc2)nc1S(=O)(=O)c1ccc(C)cc1	HTT prom inh inconclusive, p53null 39C kill inconclusive, p53null 32C tox 16µM
Cc1cccc(-n2ncc3c(N4CCCC(C)C4)ncnc32)c1 (stereo unspecified)	HTT prom inh inconclusive, p53null 39C kill 2µM, p53null 32C tox 3.2µM

Screening data from PubChem BioAssay.
